Assay outcomes as filed in PubChem BioAssay.
ALOX12 inh = blocks human arachidonate 12S-lipoxygenase | P18054 | purified 12hLO, xylenol orange hydroperoxide absorbance | Potency, µM (top dose mostly 108 µM), without a hit: top-dose activity change, negative = inhibition, actives largely listed as inhibitors | actives 1.1% (n = 580,000) | AID 1671190; note: potency is the fitted concentration of half-maximal effect; % is set by controls: 0 for no effect and ±100 for the full control effect
Target sequence (P18054 whole entry, looked up): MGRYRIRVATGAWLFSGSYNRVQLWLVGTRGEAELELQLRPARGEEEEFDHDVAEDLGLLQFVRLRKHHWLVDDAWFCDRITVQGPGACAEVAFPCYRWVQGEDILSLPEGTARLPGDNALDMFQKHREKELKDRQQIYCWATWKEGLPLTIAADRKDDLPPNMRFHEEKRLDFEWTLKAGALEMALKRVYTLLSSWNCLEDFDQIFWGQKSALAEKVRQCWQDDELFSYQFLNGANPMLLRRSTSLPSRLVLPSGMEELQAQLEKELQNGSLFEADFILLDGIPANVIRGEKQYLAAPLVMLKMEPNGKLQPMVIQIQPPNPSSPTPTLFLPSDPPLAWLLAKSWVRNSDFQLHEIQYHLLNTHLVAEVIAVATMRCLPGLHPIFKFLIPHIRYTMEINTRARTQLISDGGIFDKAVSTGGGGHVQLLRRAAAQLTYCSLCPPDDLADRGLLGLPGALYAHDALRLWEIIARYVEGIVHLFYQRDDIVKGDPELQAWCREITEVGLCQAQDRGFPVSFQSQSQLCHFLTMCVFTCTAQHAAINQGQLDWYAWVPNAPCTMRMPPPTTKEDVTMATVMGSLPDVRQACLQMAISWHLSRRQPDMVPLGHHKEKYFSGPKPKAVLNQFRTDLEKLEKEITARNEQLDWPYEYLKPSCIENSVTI
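Purified human 12hLO (150 nM final) in 25 mM Hepes, 0.01% Triton X-100, pH 7.0 was preincubated 15 min at room temperature with compound. Then 40 uM arachidonic acid was added, 30 min. Hydroperoxide was read by Fe-XO absorbance ratio 573/405 nm.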
Vif-A3G inh = blocks the Vif interaction with human APOBEC3G | Q9HC16 | HeLa A3G-eYFP + Vif (tagged APOBEC3G with the HIV-1 protein that degrades it), YFP fluorescence, overnight | Potency, µM (doses to about 46.1 µM), for inactives: top-dose activity, negative = active, most hits filed as inhibitors | actives 0.076% (n = 410,000) | AID 602310; note: potency is the fitted concentration of half-maximal effect; % is set by controls: 0 for no effect and ±100 for the full control effect; nearly all actives have a fitted effect of over 60% in size
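HeLa cells stably expressing Vif and C-terminally eYFP-tagged A3G, seeded overnight at 37 deg C, then exposed to compound by pintool overnight at 37 deg C. Rise in yellow fluorescence (Ex 488/Em 500-530, Acumen) marks blocked Vif-driven A3G degradation.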
Vif-APOBEC3F blk = blocks the Vif interaction with APOBEC3F; AID 602313; Potency, µM (series often up to 46.1 µM), for the others: at the highest dose activity, negative = active; actives 0.2% (n = 390,000); HeLa A3F-eYFP + Vif (tagged APOBEC3F with the HIV-1 protein that degrades it), YFP fluorescence increase; note: potency is the fitted concentration of half-maximal effect; % of control where 0% means no effect; nearly all actives have a fitted effect of over 65% in size
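HeLa cells stably expressing Vif plus C-terminally eYFP-tagged A3F were seeded, incubated overnight at 37 deg C, dosed with compound, incubated overnight again at 37 deg C. Yellow fluorescence (Ex 488/Em 500-530) reported blocked Vif-mediated A3F-eYFP degradation.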
Akt phos inh = Akt phosphorylation inhibition; actives 0.32% (n = 360,000); activity change, % for hits at 50 µM; Neuro2A IGF-stimulated pAkt S473 HTRF, 20 min; hits give low values; in the data active = activity change below about -80%; inconclusive = mostly about -51% to -80%; note: % is set by controls: 0 for no effect and ±100 for the full control effect
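Single-point screen (50 µM final compound) in Neuro2A cells stimulated 20 min with 6 nM IGF at 37 deg C. After lysis, Ser473-phosphorylated Akt read by HTRF (ex 330 nm, em 615/665 nm) as the 665/615 ratio.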
ASM inhibitor = inhibitors of human secretory acid sphingomyelinase; P17405; placental ASM, HMU-PC fluorogenic substrate, 60 min; Potency, µM (highest dose often 57.5 µM), without a hit: at the top dose activity change, negative = inhibition, usual class: inhibitors; actives 0.006% (n = 340,000); AID 504937; note: potency is the fitted concentration of half-maximal effect
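HMU-PC0 cleavage (9 uM final) by human placental ASM, 60 min at 37 °C following 10 min compound exposure at RT; stopped at pH 10, fluorescence Ex 386/Em 447 nm.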
TSG101-PTAP inh = blocks PTAP/TSG101 interaction to inhibit HIV-1 budding | Q99816 | Fluorescence polarization, FITC-PTAP peptide / Tsg101 binding | Potency, µM (highest dose often 115 µM), inactives show at the highest dose activity change, negative = inhibition, actives largely listed as inhibitors | 340,000 tested, under 10 active | AID 493005; active = well fitted inhibition curve with a large enough effect in the main read-out, with a control signal flat, not every such curve was filed as active; inconclusive = small, poorly fitted or top-dose-only effect, or effect the other way, or a change in a side signal; inactive = no such curve, though single readings can be large or run the other way; note: potency is the fitted concentration of half-maximal effect; % of control where 0% means no effect
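Steps: Tsg101 binding domain dispensed (10 uM final), compounds pinned in DMSO, FITC-labeled PTAP-motif peptide added (50 nM final); after 20 min binding at room temperature, polarization measured.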
Numbers without * were called inactive; i = inactive; ? = inconclusive; . = no result given; ! = a repeat was not active; [ ] = another dose, or the depositor's remark. Hits are enriched below; roughly 1.4% of the tested compounds scored in any of these assays. Unless noted, calls come from the whole dose curve; as a rule, active = well fitted curve in the direction sought with a large enough effect; inconclusive = small, poorly fitted or top-dose-only effect, or another doubt; inactive = no such curve, though single readings can be large; an effect the other way counts as inactive or inconclusive.

SMILES	ALOX12 inh	Vif-A3G inh	Vif-APOBEC3F blk	Akt phos inh	ASM inhibitor	TSG101-PTAP inh
COc1cc(CNCc2c[nH]c3ccccc23)cc(OC)c1	?	1.3%	6.4%	i	-4.0%	-0.3%
O=C1CCCC(O)=C1Sc1cc(Cl)c(Cl)cc1Cl	39.8µM*	-2.1%	-3.7%	i	9.5%	-2.3%
Cc1cc(C)c(CN2CCC3(Cc4ccccc4CNC3=O)C2)c(C)c1 (stereo not drawn)	1µM*	.	.	.	.	.
CCn1c(=S)[nH]c2c(c1=O)C(C)(C)Cc1ccccc1-2	?	-1.2%	-16.0%	i	-12.6%	-1.9%
CC(C)c1ccc(O)c(=O)cc1	22.4µM*	.	.	.	.	.
COc1cccc(/C=C(\CC(=O)O)c2nc3ccccc3s2)c1	-17.3%	-1.0%	22.3%	i	7.9%	-2.8%
CCN1C(=O)C2(CC(=O)Nc3[nH]ncc32)c2ccccc21 (stereo not drawn)	3.1%	.	.	.	.	.
CC(C)C#Cc1ccc2c(c1)O[C@@H](CN(C)C(=O)c1cnccn1)[C@@H](C)CN([C@@H](C)CO)S2(=O)=O	?	1.5%	0.5%	i	.	.
CCCc1csc(N)c1C(=O)OCC	7.94µM*	.	.	.	.	.
Cc1c(Cl)cccc1-c1ccc(/C=C(\C#N)c2nc3ccccc3[nH]2)o1	?	?	12.6µM*	.	.	.
COC(=O)c1ccccc1NC(=O)CSc1nccn1C	484.1%	-0.4%	-4.8%	-98.6%*	1.6%	-1.1%
O=C(NC(=S)NC1CCCc2ccccc21)c1ccc(F)cc1 (stereo not drawn)	17.8µM*	-11.2%	-7.5%	i	-3.6%	7.1%
CCN(CC)S(=O)(=O)c1ccc2c(c1)nc(SCC(=O)Nc1ccc3c(c1)OCO3)n2CC	-4.9%	.	.	.	.	.
N#Cc1cc(C(=O)c2cc(Cl)ccc2O)cn(C2CCCCC2)c1=O	-10.0%	.	.	.	.	.
Cc1cc(C)cc(CN2CCC3(CC2)Cc2ccccc2CNC3=O)c1	-0.8%[6.33 µM]	.	.	.	.	.
O=C(CCNC(=O)c1ccccc1)Nc1ccc(F)c(Cl)c1	-7.0%	-0.5%	3.1%	i	2.8%	-1.5%
CN(C)CCN1CCN(C2CN(Cc3cn(Cc4cccc(Cl)c4)nn3)S(=O)(=O)C2)CC1 (stereo not drawn)	7.94µM*	.	.	i	.	.
COc1cccc(C2NC(=S)N(Cc3ccc(F)cc3)C(C)=C2C(C)=O)c1 (stereo not drawn)	44.7µM*	.	.	.	.	.
Cc1cccc(OCc2nnc(N)s2)c1C	8.4%	-1.5%	2.2%	-120.4%*	0.7%	0.7%
Cc1ccc(-c2ccc(=O)n(CC(=O)Nc3c(C)cccc3C)n2)cc1S(=O)(=O)N1CCOCC1	1.4%	.	.	.	.	.
COc1ccc(C(=O)/C=C/c2cccs2)c(OC)c1	-3.7%	.	.	.	.	.
CCCC(=O)N1Cc2ccccc2CC2(CCCN(CCC)C2)C1 (stereo not drawn)	11.4%[6.33 µM]	.	.	.	.	.
Cc1ccc(C2NC(=O)N(CC(=O)Nc3ccc(C(F)(F)F)cc3)C3=C2C(=O)OC3)cc1 (stereo not drawn)	10µM*	.	.	.	.	.
Cc1ccccc1C1=C/C(=C(\SS/C(C(=O)c2ccc(OCC(=O)O)c(Cl)c2Cl)=C2\C=C(c3ccccc3C)SS2)C(=O)c2ccc(OCC(=O)O)c(Cl)c2Cl)SS1	5.62µM*	3.9%	-0.4%	i	-27.2%	-6.0%
O=C(COC(=O)c1ccccc1O)Nc1ncc(Cl)cc1Cl	?	0.2%	2.3%	i	-4.2%	-9.3%
SMILES	ALOX12 inh	Vif-A3G inh	Vif-APOBEC3F blk	Akt phos inh	ASM inhibitor	TSG101-PTAP inh
CCOC(=O)c1c(-c2cccs2)csc1N	44.7µM*	-9.3%	-1.8%	i	-1.7%	-6.3%
CO/N=C(\C(=O)O)c1cn2ccsc2n1	2.24µM*	.	.	.	.	.
O=C(NCCNCc1ccccc1)c1ccco1	28.2µM*	1.1%	-19.7%	i	12.3%	0.4%
COc1ccc(-c2cc(-c3cccc(OC)c3OC)cn3cncc23)cc1	70.8µM*	.	.	.	.	.
O=C(N/N=C/c1ccccc1)NC1CCCCC1	-24.3%	-2.4%	2.9%	i	1.2%	-1.7%
Cc1ccc(NC(=O)C2=C(c3ccccc3)NC(=S)NC2c2ccc(Br)cc2)cc1 (stereo not drawn)	31.6µM*	.	.	.	.	.
CCc1noc(-c2cn(C3CCN(C(=O)c4cccc(F)c4)CC3)nn2)n1	34.1%	.	.	.	.	.
CN(CCOc1ccccc1F)c1nc(-c2cccnc2)nc2ccccc12	0.1%	.	.	.	.	.
O=C(O)c1c(Cl)c(Cl)c(Cl)c(Cl)c1C(=O)N1CCCCCC1	-3.4%	-1.7%	-25.7%	i	-2.2%	-1.3%
CC1(OC(=O)c2cccs2)C(=O)C=C2C=C(C3CC3)OC=C2C1=O (stereo not drawn)	?	3.8%	-0.4%	i	2.4%	-7.3%
COc1ccc(-c2csc3c2NC(=O)CC3c2cc(C)ccc2C)cc1 (stereo not drawn)	-27.4%	.	.	.	.	.
COc1cccc(C(=O)/C(=C/c2ccco2)c2nc3ccccc3o2)c1	39.8µM*	.	.	.	.	.
C=CCn1c(SCc2coc(-c3ccc(Cl)cc3)n2)nnc1C1CCS(=O)(=O)C1 (stereo not drawn)	12.6%	.	.	.	.	.
COc1ccc2cc(C3CC(c4ccco4)=NN3S(C)(=O)=O)c(Cl)nc2c1 (stereo not drawn)	35.5µM*	-4.0%	-5.0%	i	1.1%	-4.1%
CCCOC(=O)/C(=C\c1ccc([N+](=O)[O-])o1)NC(=O)c1ccccc1	-1.4%	?	7.08µM*	i	-1.5%	-1.1%
Cc1cc(C)cc(OCCNC(=O)Cn2nc(C)c3ccccc3c2=O)c1	-16.3%	.	.	.	.	.
Cn1c(C(=O)N2CCN(C(=O)C3CCCCC3)CC2)cc2ccccc21	6.6%	.	.	.	.	.
CCCOC(=O)/C(=C\C=C\c1ccco1)NC(=O)c1ccccc1	35.5µM*	-22.6%	?	i	11.2%	-7.3%
O=S1(=O)CC(N2CCN(Cc3ccccc3F)CC2)CN1Cc1cn(Cc2ccc(C(F)(F)F)cc2)nn1 (stereo not drawn)	39.8µM*	.	.	i	.	.
CCOP(=O)(OCC)c1nc(-c2ccc([N+](=O)[O-])cc2)oc1NCc1ccc(C)cc1	10µM*	.	.	.	.	.
COc1ccccc1N1N=C(c2ccc([N+](=O)[O-])cc2)CC1c1ccccc1 (stereo not drawn)	49.5%	2.51µM*	-952.8%	i	-14.2%	1.0%
CC(=O)C1=C(C)N(Cc2ccc(F)cc2)C(=S)NC1c1cccc(Cl)c1 (stereo not drawn)	44.7µM*	.	.	.	.	.
Cc1[nH][nH]c(=O)c1C(c1ccc(-c2cccc(C(=O)O)c2)o1)c1c(C)[nH][nH]c1=O	-3.9%	-0.7%	8.1%	i	-0.1%	-1.5%
COc1ccc(NC(=S)Nc2ccc3nsnc3c2)cc1	7.94µM*	-26.1%	-17.7%	i	12.1%	-8.7%
CC(C)NC(=S)NC(c1ccccc1)(c1ccccc1)c1ccccc1	39.8µM*	-1.7%	-5.7%	i	-1.3%	2.6%
COc1ccc(NC(=O)c2cn(-c3ccccc3)nc2-c2ccncc2)cc1	25.6%	1.0%	8.2%	i	-2.3%	4.8%
Cc1nc2ccc(S(=O)(=O)N(CC(=O)N3CCOCC3)Cc3ccccc3)cc2s1	4.2%	.	.	.	.	.
